Compounds with a hit are over-represented: about 1.7% of the library has one in this group of screens.
GLP1R ag – activates the human GLP-1 receptor. P43220. HEK293 GLP-1R CRE-luciferase, luminescence, 4-6 h; cells express a hypersensitive GLP-1R form. Potency, µM (titrated, usually from 45.6 µM), for the others: at the highest dose activation, hits mostly activators. 380,000 tested, 0.007% active. AID 624172; also: potency is read from the fitted curve at half-maximal effect; % of control where 0% means no effect
LDHA inh – LDHA (human) enzyme inhibition; P00338; purified LDHA, NADH/diaphorase-resazurin fluorescence; hits give low values; activity change, % (values are at about 110 or 230 µM); 480,000 tested, 0.15% active; AID 1347041; in the data active = activity change below about -30%; inconclusive = mostly about -25% to -30%;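 also: plate controls were DMSO wells for no effect and wells without enzyme for full effect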
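Enzyme activity of human lactate dehydrogenase 5 (2 nM; 0.06 mM NADH, 0.2 mM pyruvate, 5 min, RT) is measured via a resazurin/diaphorase fluorescence readout of residual NADH.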
GLP1R cytotox – cytotoxic in the GLP-1 receptor inverse agonist counter-screen | HEK293 cAMP-luciferase reporter cells, luminescence, 24 h | Potency, µM (titrated, usually from 38.3 µM), inactives show at the top dose activity change, negative = inhibition, hits mostly inhibitors | 410,000 tested, 0.13% active;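 also: loss of luciferase light is scored as toxicity; potency is read from the fitted curve at half-maximal effect; % is scaled to controls: 0 for no effect and ±100 for the full control effect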
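Compound-treated cells are incubated 24 hr at 37 deg C under 5% CO2 after a 12 hour attachment period, then luciferase detection reagent is added and luminescence is measured following 12 min at room temperature; lowered signal indicates toxicity.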
GLP-1R inv ag – acts as inverse agonist at human GLP-1 receptor | AID 624417 | 410,000 tested, 1.6% active | Potency, µM (series often up to 38.3 µM), for the others: top-dose activity change, negative = inhibition, most hits filed as inhibitors | HEK293 GLP-1R CRE-luciferase, luminescence, 24 h; GLP-1R form is constitutively active; also: potency is read from the fitted curve at half-maximal effect; % is scaled to controls: 0 for no effect and ±100 for the full control effect; nearly all actives have a fitted effect of over 55% in size
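Stable HEK293 clone (constitutively active GLP-1R + cAMP-response luciferase); 200 cells/uL plated, 12 h pre-culture, compound 24 hr, 37 deg C/5% CO2; detection reagent 12 min RT; luminescence.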
mIDH1 inhibitor – blocks human mutant IDH1 R132H enzyme. Potency, µM (top dose mostly 76.6 µM), inactives show at the highest dose activity change, negative = inhibition, most hits filed as inhibitors. 390,000 tested, 0.093% active. IDH1-R132H enzyme, NADPH consumption, diaphorase/resazurin fluorescence. AID 602179. O75874; also: potency is read from the fitted curve at half-maximal effect; % is scaled to controls: 0 for no effect and ±100 for the full control effect; nearly all actives have a fitted effect of over 65% in size
Target sequence (O75874 whole entry R132H, stated change not applied): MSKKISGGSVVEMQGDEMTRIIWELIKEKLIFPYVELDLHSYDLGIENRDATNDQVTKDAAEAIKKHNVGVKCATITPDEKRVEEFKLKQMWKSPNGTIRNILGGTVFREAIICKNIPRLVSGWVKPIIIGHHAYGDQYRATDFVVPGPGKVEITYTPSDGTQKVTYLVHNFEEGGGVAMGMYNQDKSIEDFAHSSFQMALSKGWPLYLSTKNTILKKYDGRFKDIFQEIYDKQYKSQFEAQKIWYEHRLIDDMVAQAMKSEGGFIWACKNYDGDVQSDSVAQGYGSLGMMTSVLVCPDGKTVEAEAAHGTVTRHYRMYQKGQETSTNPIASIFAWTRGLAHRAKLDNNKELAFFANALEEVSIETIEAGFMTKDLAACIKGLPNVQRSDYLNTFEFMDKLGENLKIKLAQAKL
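IDH1-R132H (0.5 ug/mL dispensed) in pH 7.5 Tris buffer was preincubated 30 min with compound, then given a substrate mix of 0.016 mM NADPH and 2 mM alpha-KG for 80 min at room temperature; remaining NADPH was read by diaphorase/resazurin fluorescence.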
PTHR1 agonist – activates the human parathyroid hormone receptor PTHR1 | HEK293 GP2 PTHR1 cells, GloSensor cAMP luminescence, 1 h | Potency, µM (highest dose often 115 µM), for the others: top-dose activation, usual class: activators | 410,000 tested, 0.075% active; also: potency is read from the fitted curve at half-maximal effect; nearly all actives have a fitted effect of over 55% in size
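HEK-293-derived GP2 cells expressing PTHR1 and a GloSensor cAMP reporter, 3,000/well, plated overnight, given luciferin plus IBMX (each 0.5 mM as added) for 1 h at 37 °C, then compound for 1 h at 37 °C. Luminescence was read after 15 min at room temperature.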
The depositor's hits bear a star; i = inactive; ? = inconclusive; · = no result given; [ ] = another dose, or the depositor's remark. Unless noted, calls follow the shape of the dose curve; as a rule, active = well fitted curve in the direction sought with a large enough effect; inconclusive = small, poorly fitted or top-dose-only effect, or another doubt; inactive = no such curve, though single readings can be large; an effect the other way counts as inactive or inconclusive.

SMILES	GLP1R ag	LDHA inh	GLP1R cytotox	GLP-1R inv ag	mIDH1 inhibitor	PTHR1 agonist
CN1C(=S)N(c2cccnc2)C(=O)/C1=C\c1ccc(N(C)C)cc1	20.5%	5.6	10µM*	?	7.0%	-11.9%
Clc1ccc2c(Cl)cc[n+](CCC3CCCCC3)c2c1	·	-36.1*	·	·	·	·
O=C(Cc1cccc(C(F)(F)F)c1)Nc1cccc(S(=O)(=O)N2CCCC2)c1	-1.8%	0.8	-8.0%	8.91µM*	-0.9%	-50.1%
CN(C)c1ccc(/C=N/NC(=O)c2ccc3ccccc3c2)cc1	·	-2.8	·	·	·	·
Cc1ccc(Nc2ncc(C(=O)N3CCN(c4ccc(F)cc4)CC3)c3ccccc23)cc1Cl	-2.1%	6.2	5.6%	2.82µM*	11.2%	-23.8%
O=C(c1ccc(OC2CCN(CCc3ccccc3)CC2)cc1)N1CCCC(CCCO)C1 (stereo unspecified)	2.2%	-20.2	-14.2%	11.2µM*	-1.7%	10.0%
Cc1ccc(NC(=O)Cc2n[nH]c(=O)c3ccccc23)c(F)c1	·	10.6	·	·	·	·
COc1ccccc1C1c2c(-c3ccc(Cl)cc3)n[nH]c2C(=O)N1c1ccc(C)cc1 (stereo unspecified)	-10.5%	-0.7	-7.1%	?	-12.9%	-6.7%
COc1cc(CNCc2ccccc2Cl)ccc1OCC(=O)NC1CCCCC1	13.0%	-4.6	-26.0%	10µM*	0.0%	i
COCCN1CCN(C(=O)c2cc(COc3ccc(F)c(F)c3)on2)CC1	15.6%	-5.2	-0.5%	0.0%	-1.3%	i
COc1ccc(C2=Nn3c(nnc3-c3ccccc3)SC2)cc1OC	?	-0.2	6.3%	0.0%	1.8%	-0.8%[57.5 µM]
O=C(CN1CCN(c2ncc(C(F)(F)F)cc2Cl)CC1)N1CCN(c2ncc(C(F)(F)F)cc2Cl)CC1	-4.9%	2.2	3.4%	4.47µM*	8.2%	-89.4%
CCOC(=O)c1sc2nc(CC(=O)OC)nc(N3CCN(c4ccc(OC)cc4)CC3)c2c1C	19.5%	5.5	-7.2%	3.98µM*	0.4%	i
c1ccc(-c2ccccc2OCCCN2CCOCC2)cc1	-6.6%	-30.1*	-11.8%	-26.7%	5.5%	i
Cc1ccc(O)c(C(=O)OCC(=O)Nc2cccc(N3CCCC3=O)c2)c1	·	-18.1	·	·	·	·
COc1ccc(C(=O)COC(=O)C(CC(=O)c2ccccc2)Nc2ccccc2OC)cc1 (stereo unspecified)	·	3.1	·	·	·	·
O=C1CC(c2ccccc2)=Nc2ccccc2N1	13.1%	-7.2	-7.0%	6.0%	4.1%	-5.5%[57.5 µM]
O=C(COCc1nc2ccccc2c(=O)[nH]1)Nc1nc(-c2ccc3ccccc3c2)cs1	·	-1.1	·	·	·	·
Cc1cc(N)c2cc(NC(=O)/C=C/c3ccccc3Cl)ccc2n1	-7.3%	-5.5	-20.5%	11.2µM*	-2.2%	i
O=C(Nc1cccc(Cl)c1)Nc1cc(S(=O)(=O)N2CCCCC2)ccc1Cl	2.0%	-3.0	-29.6%	2.82µM*	4.7%	-29.9%
CCOc1ccc(C2c3c(-c4ccc(C)cc4)n[nH]c3C(=O)N2c2ccc(Cl)cc2)cc1 (stereo unspecified)	-8.8%	-1.5	?	10µM*	7.7%	-44.2%
COc1ccc(-c2nc3c(s2)CN(C(C(=O)O)c2c[nH]c4cc(Cl)ccc24)CC3)cc1 (stereo unspecified)	·	-10.2	·	·	·	·
O=C(COc1ccc(Br)cc1CO)Nc1ccc(S(=O)(=O)N2CCCCC2)cc1	-2.9%	2.5	-0.5%	10µM*	0.0%	-68.9%
Oc1ccc(-c2cnc3c(Nc4cccc(OC(F)(F)C(F)F)c4)nccn23)cc1	4.6%	-5.0	-27.7%	?	·	-15.9%
O=Cc1c[nH]c2cccc(C(=O)O)c12	·	5.8	·	·	·	·
SMILES	GLP1R ag	LDHA inh	GLP1R cytotox	GLP-1R inv ag	mIDH1 inhibitor	PTHR1 agonist
Cc1oc(-c2ccccc2)nc1C(=O)N(C)Cc1ccc(Br)cc1	·	9.5	·	·	·	·
NS(=O)(=O)c1ccc(N/N=C/c2cccc(Br)c2)c([N+](=O)[O-])c1	·	-6.6	·	·	·	·
O=C(CN1C(=O)/C(=C/c2ccc(C(F)(F)F)cc2)Sc2ccccc21)NCCCN1CCOCC1	17.1%	-0.4	-24.6%	?	-1.7%	i
CN1C(=S)N(c2cccnc2)C(=O)/C1=C\c1ccc(C(C)(C)C)cc1	-5.4%	3.3	21.9%	11.2µM*	-4.1%	-42.6%
Cn1c(=O)[nH]c(=O)c2c1nc(SCC(N)=O)n2CCCc1ccccc1	·	-3.4	·	·	·	·
CN1CCC(N(C)S(=O)(=O)c2ccc(NC(=O)COc3ccc(F)cc3Cl)cc2)CC1	3.4%	-7.4	2.5%	10µM*	-4.3%	i
Cc1ccc(C)c(-c2[nH]ncc2CN2CCCC(CO)(Cc3ccccc3C)C2)c1 (stereo unspecified)	7.6%	-4.0	?	10µM*	1.9%	20.3%
CN(C)CC/C=C1/c2ccc(F)cc2Sc2ccc(Cl)cc21	6.9%	-2.2	?	?	12.5%	-0.4%
CCCCC[C@@H](C)N1C[C@@H](COCc2ccccc2)Oc2cc(N3CC[C@@H](O)C3)ccc2S1(=O)=O	1.1%	4.2	-20.5%	14.1µM*	·	i
C/C(CC(=O)Nc1ccc(Cl)cc1Cl)=N\NC(=O)c1ccncc1	2.4%	-0.4	-8.8%	-18.9%	-3.2%	i
O=C(c1ccccc1)C1CN(c2ccccc2)CC1c1ccc(Cl)cc1 (stereo unspecified)	-9.2%	-3.7	13.1%	0.0%	-1.4%	i
Cc1ccccc1Cn1c(CN2CCC(C(=O)NCc3ccc(Cl)cc3)CC2)cc2ccccc21	·	-3.5	5.8%	?	6.7%	i
O=C(O)c1cccc(NC(=S)NC(NC(=O)c2cccc([N+](=O)[O-])c2)C(Cl)(Cl)Cl)c1 (stereo unspecified)	-6.2%	-3.0	3.1%	4.0%	-1.0%	9.7%
CCCCCCCCCCCC(=O)Nc1cccc(C)c1C	·	6.2	·	·	·	·
COc1ccccc1N1CCN(Cc2cc(Br)c(O)c3ncccc23)CC1	-6.8%	14.6	1.12µM*	?	1.4%	3.0%
Cc1ccc(-c2nn(-c3cccc(F)c3)cc2CN2CCN(c3ccccn3)CC2)o1	-0.9%	-1.7	5.3%	10µM*	-0.1%	i
COc1ccc(C2=Nn3c(nnc3C3CCCCC3)SC2)cc1OC	3.16µM*	2.7	2.0%	105.3%	-0.6%	i
CCC1=NN(C(=O)c2ccc(Br)cc2)C(O)(c2ccccc2)C1 (stereo unspecified)	-3.3%	-8.1	?	0.562µM*	-1.6%	-32.1%
COc1ccc2nc(C)cc(NCc3cccc(C(F)(F)F)c3)c2c1	4.2%	-5.5	?	2.82µM*	2.2%	-11.6%
CN(C)CC/C=C1\c2ccc(F)cc2Sc2cc(F)c(Cl)cc21	-2.8%	3.6	?	7.94µM*	13.0%	-23.6%
CNC(=O)c1nnsc1S(=O)(=O)c1ccc(Cl)cc1	-7.6%	-7.3	?	4.47µM*	-5.3%	-28.1%
CC(=O)NNC(=S)Nc1cccc(C)c1	·	3.9	·	·	·	·

Assay outcomes: PubChem, National Center for Advancing Translational Sciences (NCATS)
